High-throughput results deposited in PubChem by National Center for Advancing Translational Sciences (NCATS).
Only some compounds are listed: those with a hit (about 2.8% of all), similar ones and a draw of the others.
PI5P4Ka inh = qHTS for Inhibitors of phosphatidylinositol 5-phosphate 4-kinase (PI5P4K) | Phosphatidylinositol 5-phosphate 4-kinase type-2 alpha (Homo sapiens), P48426 | PI5P4Kalpha enzyme, ADP-Glo luminescence, 60 min; stronger effect = lower value | max response, % | actives 1.2% (n = 330,000); active = max response of -50% or lower; inconclusive = between -30% and -50%; inactive = -30% or higher; also: value at the top dose of about 77 µM; % is scaled to controls: 0 for no effect and ±100 for the full control effect
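Human PI5P4Kalpha with substrate in 0.038 M HEPES pH 7.4, 0.28 mM EGTA, 0.1% CHAPS, 5% DMSO; reaction started with 5 microM ATP (final), 60 min at room temperature. ADP formed read by ADP-Glo luminescence.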
Pol kappa inh-1 = qHTS for Inhibitors of Polymerase Kappa | DNA polymerase kappa (Homo sapiens), Q9UBT6 | purified Pol kappa, fluorescent DNA synthesis assay, 10 min | Potency, µM (series often up to 107 µM), for inactives: at the top dose activity, negative = inhibition, hits mostly inhibitors | actives 0.53% (n = 400,000) | AID 588579, 2011; also: potency is read from the fitted curve at half-maximal effect; % is scaled to controls: 0 for no effect and ±100 for the full control effect
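10 nM Pol kappa was preincubated with compounds for 15 min at room temperature. Reaction started with 50 nM (final) substrate. Fluorescence read kinetically at 0 and 10 min.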
WRN helicase inh = qHTS for Inhibitors of WRN Helicase; actives 0.46% (n = 360,000); WRN helicase unwinding, fluorescent forked duplex, kinetic; AID 651768, 2012; Potency, µM (doses to about 114 µM), inactives show at the highest dose activity change, negative = inhibition, usual class: inhibitors; Bifunctional 3'-5' exonuclease/ATP-dependent helicase WRN (Homo sapiens), Q14191; also: potency is read from the fitted curve at half-maximal effect; % is scaled to controls: 0 for no effect and ±100 for the full control effect; nearly all actives have a fitted effect of over 55% in size
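Fluorescence dequenching readout, ex 525 nm/em 598 nm, kinetic mode: forked duplex DNA (100 nM final) with adjacent fluorophore and quencher unwound by WRN (20 nM final) with 2 mM ATP. Compound preincubation 15 min, room temperature.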
Pol iota inh = qHTS for Inhibitors of Polymerase Iota; Pol iota fluorescent replication assay, 10 min; actives 1% (n = 390,000); DNA polymerase iota (Homo sapiens), Q9UNA4; AID 588590, 2011; Potency, µM (titrated, usually from 115 µM), for the others: at the highest dose activity, negative = inhibition, most hits filed as inhibitors; also: potency is read from the fitted curve at half-maximal effect
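Pol iota at 10 nM preincubated 15 min with compounds at room temperature; reaction started with fluorescent substrate, 50 nM final. Fluorescence read kinetically at 0 and 10 min; buffer-only wells as negative control.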
Pol beta inh = qHTS Assay for Inhibitors of DNA Polymerase Beta; P06746; Pol beta primer extension/strand displacement, fluorescence kinetic; Potency, µM (titrated, usually from 114 µM), for inactives: top-dose activity change, negative = inhibition, hits mostly inhibitors; AID 485314, 2010; actives 1.3% (n = 340,000); also: potency is read from the fitted curve at half-maximal effect; % is scaled to controls: 0 for no effect and ±100 for the full control effect
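Values derive from four-parameter Hill fits of normalized kinetic data: reads at 0 and 10 min following addition of 50 nM substrate to 10 nM Pol beta preincubated 15 min with compound.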
Pol eta inh-1 = qHTS for Inhibitors of Polymerase Eta; recombinant Pol eta, fluorescent DNA replication assay; Potency, µM (top dose mostly 114 µM), inactives show top-dose activity change, negative = inhibition, hits mostly inhibitors; actives 1.2% (n = 390,000); AID 588591, 2011; also: potency is read from the fitted curve at half-maximal effect; % is scaled to controls: 0 for no effect and ±100 for the full control effect
Target sequence (Q9Y253 whole entry, looked up): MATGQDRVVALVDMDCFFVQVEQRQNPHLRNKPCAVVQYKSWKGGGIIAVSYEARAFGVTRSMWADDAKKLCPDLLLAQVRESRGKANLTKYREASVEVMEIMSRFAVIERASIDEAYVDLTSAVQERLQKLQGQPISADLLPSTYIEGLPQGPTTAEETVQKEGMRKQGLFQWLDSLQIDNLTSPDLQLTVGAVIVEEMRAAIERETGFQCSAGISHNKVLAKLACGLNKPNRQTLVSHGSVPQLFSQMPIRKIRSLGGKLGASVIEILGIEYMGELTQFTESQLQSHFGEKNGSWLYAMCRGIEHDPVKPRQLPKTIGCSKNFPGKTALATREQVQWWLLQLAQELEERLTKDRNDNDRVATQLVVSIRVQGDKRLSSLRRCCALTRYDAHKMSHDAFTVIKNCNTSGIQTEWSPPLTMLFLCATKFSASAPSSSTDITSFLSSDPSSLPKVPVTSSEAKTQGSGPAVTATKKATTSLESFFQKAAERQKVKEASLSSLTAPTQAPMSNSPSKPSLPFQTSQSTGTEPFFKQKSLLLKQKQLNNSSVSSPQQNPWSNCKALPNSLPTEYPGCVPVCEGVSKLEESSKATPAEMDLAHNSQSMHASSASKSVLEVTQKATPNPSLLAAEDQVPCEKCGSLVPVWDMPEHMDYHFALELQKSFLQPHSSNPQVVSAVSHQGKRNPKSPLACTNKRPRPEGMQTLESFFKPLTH
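Pol eta (10 nM) was preincubated with compounds for 15 min at room temperature, after which fluorescent replication substrate (50 nM final) was added to start the reaction. Fluorescence was read kinetically at 0 and 10 min.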
TbPGK inh = qHTS for inhibitors of Phosphogylcerate Kinase: Hit Validation Screen; AID 686980, 2013; TbPGK coupled GAPDH assay, Kinase-Glo luminescence; Potency, µM (highest dose often 57.5 µM), for inactives: top-dose activity change, negative = inhibition, actives largely listed as inhibitors; actives 79% (n = 500); shares compounds with Pol kappa inh-1; also: potency is read from the fitted curve at half-maximal effect; % is scaled to controls: 0 for no effect and ±100 for the full control effect; nearly all actives have a fitted effect of over 65% in size
Pol iota confirm = qHTS for Inhibitors of Polymerase Iota: Confirmatory Assay for Cherry-picked Compounds; shares compounds with Pol kappa inh-1; Pol iota primer extension, TAMRA/BHQ fluorescence; Potency, µM, usual class: inhibitors; actives 77% (n = 1,500); also: potency is read from the fitted curve at half-maximal effect
Pol kappa inh-2 = qHTS for Inhibitors of Polymerase Kappa: Confirmatory Assay for Cherry-picked Compounds; shares compounds with Pol eta inh-1; purified Pol-kappa, fluorescent strand-displacement substrate; Potency, µM, actives largely listed as inhibitors; actives 76% (n = 920); AID 720501, 2013; also: potency is read from the fitted curve at half-maximal effect
Pol eta inh-2 = qHTS for Inhibitors of Polymerase Eta: Confirmatory Assay for Cherry-picked Compounds | AID 720502, 2013 | shares compounds with Pol eta inh-1 | Potency, µM, hits mostly inhibitors | actives 64% (n = 2,600) | Pol eta primer extension, TAMRA/BHQ fluorescence, 10 min; also: potency is read from the fitted curve at half-maximal effect
An asterisk follows results filed as active; ? = inconclusive; · = no result shown; [ ] = dose if it differs, or a comment. Unless noted, calls follow the shape of the dose curve; as a rule, active = well fitted curve in the direction sought with a large enough effect; inconclusive = small, poorly fitted or top-dose-only effect, or another doubt; inactive = no such curve, though single readings can be large; an effect the other way counts as inactive or inconclusive.

SMILES	PI5P4Ka inh	Pol kappa inh-1	WRN helicase inh	Pol iota inh	Pol beta inh	Pol eta inh-1	Pol iota confirm	Pol eta inh-2	others
N#C/C(=C\c1ccc(O)c(O)c1)C(=O)N1CCCC1	-17	-14%	2%[11.6 µM]	?	-19%	?	·	·
CC(=O)Nc1sc2c(c1-c1nc3ccccc3s1)CN(C(C)C)CC2	·	50µM*	·	13µM*	·	?	24*	·	Pol kappa inh-2=17*
CC(NC1=CC(=O)c2cccnc2C1=O)C(O)c1ccccc1 (stereo unspecified)	5	-9%	?	4.5µM*	·	16µM*	19*	24*
Cc1ccccc1-c1nc2c(=O)n(C)c(=O)nc-2n(C)n1	·	-22%	·	-88%	·	·	1.7*	4.8*
COc1cc(C)cc(C(=O)O)c1C1=C(O)c2cccc(O)c2C(=O)C1=O	-78*	50µM*	?	35µM*	28µM*	16µM*	34*	24*
CN1/C(=C\C=C2/SC(=S)NC2=O)C(C)(C)c2ccccc21	-77*	45µM*	28µM*	28µM*	22µM*	79µM*	75*	76*	Pol kappa inh-2=38*
CC(C)c1ccc(NC(=O)CN2C(=O)NC3(CCCC3)C2=O)cc1	-6	6%	8%	16%	-13%	-12%	·	·
N#Cc1ccccc1N1CCN(C(=O)c2ccc(NC(=O)c3ccc(Br)o3)cc2)CC1	?	71µM*	-26%	22µM*	·	22µM*	?	76*	Pol kappa inh-2=?
C=C1c2cccc(O)c2C(O)=C2C(=O)[C@]3(O)C(O)=C(C(N)=O)C(=O)[C@@H](N(C)C)[C@@H]3[C@@H](O)[C@H]12	-58*	6.3µM*	?	2.8µM*	11µM*	32µM*	7.5*	13*	Pol kappa inh-2=3.8*
O=C1NC(=Nc2ccccc2)S/C1=C\c1cccnc1	?	8%	-12%	-4%	35%	-5%	·	·
CSc1nc(C)cc(SCC(=O)N/N=C/c2ccccc2)n1	3	-7%	-31%	-15%	7%	-2%	·	·
Cc1ccc(N/C=C2/Sc3ccccc3NC2=O)cc1	-21	-3%[60.1 µM]	1%	23%	-3%	-10%	·	·
O=C(Cn1c2ncccc2c(=O)n1-c1ccccc1)NCc1ccccc1Cl	·	-2%	·	6%	22%	3%	·	·
Cc1cccc(N2CCN(C(=O)c3ccc(Cl)c(NC4=NC5CS(=O)(=O)CC5S4)c3)CC2C)c1 (stereo unspecified)	0	-8%	-3%	4%	21%	-9%	·	·
Nc1nnc(SCC(=O)Nc2cccc3ccccc23)s1	1	-7%	-8%[57.1 µM]	-16%	43%	-4%	·	·
CCCCC(=O)Nc1sc2c(c1-c1nc3ccccc3s1)CCN(C(C)C)C2	·	·	·	·	·	·	?	·	Pol kappa inh-2=11*
Cc1ccccc1NS(=O)(=O)c1ccc2[nH]cc(C(=O)NCCc3ccccc3)c(=O)c2c1	·	-9%[60.1 µM]	·	?	45µM*	32µM*	?	48*
O=C(CNc1cccc2ccccc12)N/N=C/C=C/c1ccco1	2	-7%	-4%	56%	8%	-19%	·	·
O=C(CCN1C(=O)/C(=C\c2ccco2)SC1=S)Nc1ccc(C(=O)O)c(O)c1	-74*	20µM*	50µM*	-93%	100µM*	8.9µM*	19*	5.4*	Pol kappa inh-2=4.7*
Cc1ccc(S(=O)(=O)NCCc2nnc3ccc(SCc4ccc(F)cc4)nn23)cc1	·	-13%	·	15%	5%	-10%	·	·
CCn1c(SCC(=O)N/N=C/C(C)=C/c2ccco2)nnc1-c1ccccc1	·	?	?	?	?	89µM*	60*	?
O=C(NCCc1ccccc1)C1CCCN1S(=O)(=O)c1ccccc1 (stereo unspecified)	0	-18%	-3%	-2%	41%	-10%	·	·
O=C1CC(=O)NC(SCC(=O)Nc2ccccc2[N+](=O)[O-])=N1	?	40µM*	40µM*	2.8µM*	?	5.6µM*	12*	6*	TbPGK inh=10µM*
Cc1onc(-c2ccccc2Cl)c1C(=O)OCC(=O)N1CCCCC1	-10	-6%	6%	-14%	·	-10%	·	·
O=C(O)C(c1ccccc1)N1C(=O)/C(=C\c2ccc(-c3ccc(Br)cc3)o2)SC1=S (stereo unspecified)	?	?	?	11µM*	?	?	42*	27*
O=C(N/N=C/c1cccc([N+](=O)[O-])c1)C1COc2ccccc2O1 (stereo unspecified)	12	-3%	-4%[57.1 µM]	22%	19%	-12%	·	·
COc1cc(-c2cc(=O)c3c(O)c(OC)c(OC)c(O)c3o2)ccc1O	?	25µM*	?	?	7.1µM*	7.1µM*	7.5*	27*
O=C1C=C(O)CC(c2ccco2)C1 (stereo unspecified)	-4	?	?	4.5µM*	6.3µM*	3.2µM*	75*	30*	Pol kappa inh-2=17*
